Assay [1] has as its system MILI (PIWIL2) piRISC loaded with piRNA #1 (26 nt). Kind of assay: pre-steady-state target cleavage rate (min^-1); guide: piRNA #1 5'p-UGAGGUAGUAGGUUGUAUAGUAUCCA; higher = faster piRNA-guided slicing of the target. As to conditions: auxiliary factor: 500 nM mouse GTSF1. The method, boiled down:
(§1)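 Cleave-'n-Seq: a transcribed, DNA-blocked target RNA library (0.1 nM) was mixed with 1 nM active affinity-purified piRISC carrying one synthetic guide, with or without 500 nM GTSF1 partner protein, in HEPES–potassium acetate buffer at 33 °C for 0–8 or 0–960 min. Uncleaved targets were sequenced and normalised to depth and to weakly complementary targets. Three trials were pooled, and k3 was capped at 0.0001 min^-1. The pre-steady-state cleavage rate came from a burst-and-steady-state fit.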

Assay [2] has as its system EfPiwi piRISC loaded with piRNA #1 (26 nt). Put plainly: pre-steady-state target cleavage rate (min^-1); auxiliary factor: 500 nM Ephydatia muelleri Gtsf1; guide: piRNA #1 5'p-UGAGGUAGUAGGUUGUAUAGUAUCCA; MIWI and MILI are mouse PIWI proteins and EfPiwi is from a freshwater sponge; tags in brackets are library labels; higher = faster piRNA-guided slicing of the target. An outline of the steps:
as §1

± gives the standard deviation.

In the case of GGAGACGAUACUAUACACCCUACUACCUCA, the “pre-steady-state target cleavage rate” value in assay [1] turned out to be 0.081 ± 0.0091; in assay [2], 0.011 ± 0.0045.

As to GGAGACCAUAGUAUACAACCUACUAGCUCA, the “pre-steady-state target cleavage rate” value was determined as 0.0143 ± 0.0053 in assay [1] and 0.00326 ± 0.0032 in assay [2].

On to GGAGACGUUACUAUAGAACCUACUACCUCA, for which the “pre-steady-state target cleavage rate” value came out at 0.154 ± 0.014 in assay [1] and 0.0026 ± 0.0023 in assay [2].

For GGAGAGGUUACUUUACAACCUACUACCUCA, the “pre-steady-state target cleavage rate” value was found to be 0.175 ± 0.01 in assay [1] and 0.00375 ± 0.0031 in assay [2].

Turning to GGAGUGGAUACUAUACAACCUUCUACCUCA, the “pre-steady-state target cleavage rate” value is 0.00895 ± 0.002 in assay [1] and 0.0116 ± 0.0048 in assay [2].

Take GGAGACGUUACUAUACAACCAACUACCUCA: the “pre-steady-state target cleavage rate” value worked out at 0.0041 ± 0.002 in assay [1] and 0.00407 ± 0.0025 in assay [2].

For the sequence GGAGACCAUCACUAUACAACCUACUACCUCA, the figures for the “pre-steady-state target cleavage rate” value in assay [1] and in assay [2] were 0.147 ± 0.021 and 0.0254 ± 0.012, respectively.

GGAGACCUAACUAUACAACCUACUACCCA: the entries for the “pre-steady-state target cleavage rate” value in assay [1] and in assay [2] were 0.0749 ± 0.027 and 0.00326 ± 0.0026, respectively.

For GGAGUGGAUACUAUACAACCUACGUACCUCA, the “pre-steady-state target cleavage rate” value in assay [1] came to 0.118 ± 0.014; in assay [2] it was 0.00401 ± 0.0015.

For GGAGACCUAUCAUAACAACCUACUACCUCA, the “pre-steady-state target cleavage rate” value in assay [1] was determined as 0.0143 ± 0.0053; in assay [2] it was 0.00531 ± 0.0037.

On to GGAGACCUAACUAUACAACCUACUACGAGA, for which the entries for the “pre-steady-state target cleavage rate” value in assay [1] and in assay [2] were 0.0403 ± 0.019 and 0.00515 ± 0.0032, respectively.

For GGAGACCAUACGUAUACAACCUACUACCUCA, the “pre-steady-state target cleavage rate” value in assay [1] was 0.212 ± 0.035; in assay [2], 0.159 ± 0.064.

For the sequence GGAGACGAUACUAUACUAGCUACUACCUCA, the results for the “pre-steady-state target cleavage rate” value in assay [1] and in assay [2] were 0.198 ± 0.011 and 0.00469 ± 0.0025, respectively.

As to GGAGACGAUACUAUGCAACCUACUACCUCA, the “pre-steady-state target cleavage rate” value stood at 0.21 ± 0.014 in assay [1] and 0.0141 ± 0.0066 in assay [2].

In the case of GGAGAGCAAACUAUACAACCUACUACCUCA, the “pre-steady-state target cleavage rate” value in assay [1] is 0.113 ± 0.019; in assay [2] it was 0.0127 ± 0.0059.

Turning to GGAGAGGAUACUAUACAACCUACUGCCUCA, the “pre-steady-state target cleavage rate” value in assay [1] turned out to be 0.126 ± 0.014; in assay [2], 0.00919 ± 0.0038.

For “GGAGACCUAACUAUACAACCUACUACCUCG [g2:g21:cont:t1G]”, the “pre-steady-state target cleavage rate” value in assay [1] amounted to 0.189 ± 0.035; in assay [2] it was 0.0178 ± 0.0076.

In the case of GGAGACCAUACUAUACCACCUACUACCUCA, the results for the “pre-steady-state target cleavage rate” value in assay [1] and in assay [2] were 0.157 ± 0.013 and 0.00807 ± 0.004, respectively.

Turning to GGAGUCGAUACUAUACAACCAACUACCUCA, the “pre-steady-state target cleavage rate” value in assay [1] was determined as 0.0053 ± 0.0019; in assay [2], 0.00517 ± 0.002.

For the sequence GGAGACCUAACUAUCCAACCUACUACCUCA, the “pre-steady-state target cleavage rate” value in assay [1] worked out at 0.208 ± 0.038; in assay [2], 0.00727 ± 0.004.

As to GGAGAGGAUAGUAUACAACCUAGUACCUCA, the “pre-steady-state target cleavage rate” value stood at 0.0263 ± 0.008 in assay [1] and 0.00231 ± 0.002 in assay [2].

Take GGAGUGGAUACUAUACAACCUACUACCUUA: the “pre-steady-state target cleavage rate” value worked out at 0.112 ± 0.011 in assay [1] and 0.276 ± 0.095 in assay [2].

As to GGAGACCAAACUAUACAACCUACUUCCUCA, the “pre-steady-state target cleavage rate” value was 0.0841 ± 0.035 in assay [1] and 0.00317 ± 0.0029 in assay [2].

GGAGACGAUAGUAUACAACCUACAACCUCA: the “pre-steady-state target cleavage rate” value turned out to be 0.106 ± 0.011 in assay [1] and 0.00195 ± 0.0018 in assay [2].

With GGAGACGAUUCUAUACAUCCUACUACCUCA, the “pre-steady-state target cleavage rate” value in assay [1] was found to be 0.267 ± 0.018; in assay [2] it was 0.00332 ± 0.0024.

As to GGAGACCUUACUAUACAACCUACUACACUCA, the “pre-steady-state target cleavage rate” value stood at 0.15 ± 0.022 in assay [1] and 0.0028 ± 0.0026 in assay [2].

Turning to GGAGACCAUACUAUACAAGCUAGUACCUCA, the entries for the “pre-steady-state target cleavage rate” value in assay [1] and in assay [2] were 0.0775 ± 0.016 and 0.0032 ± 0.0027, respectively.

For GGAGACGUACUAUACAACCUACUACCUCA, the “pre-steady-state target cleavage rate” value in assay [1] was found to be 0.154 ± 0.015; in assay [2], 0.0561 ± 0.022.

Turning to GGAGACCAUACUAUACAACCUACUAACCUCA, the “pre-steady-state target cleavage rate” value in assay [1] is 0.226 ± 0.019; in assay [2], 0.00357 ± 0.0025.

GGAGACCUAUCUCUACAACCUACUACCUCA: the “pre-steady-state target cleavage rate” value in assay [1] was 0.0688 ± 0.0068; in assay [2], 0.00937 ± 0.0045.

Regarding GGAGACGAUACUCAUACAACCUACUACCUCA, the “pre-steady-state target cleavage rate” value in assay [1] turned out to be 0.198 ± 0.02; in assay [2], 0.0151 ± 0.0063.

As to GGAGACGAUACUAUACAACUUACUACCUCA, the “pre-steady-state target cleavage rate” value in assay [1] amounted to 0.0232 ± 0.0039; in assay [2], 0.0183 ± 0.0077.

Consider GGAGUGGAUUGUAUACAACCUACUACCUCA, for which the “pre-steady-state target cleavage rate” value in assay [1] came to 0.151 ± 0.0098; in assay [2], 0.00594 ± 0.0037.

For GGAGUGGAUAGUAUACUACCUACUACCUCA, the “pre-steady-state target cleavage rate” value came to 0.113 ± 0.0097 in assay [1] and 0.00287 ± 0.0021 in assay [2].

Take GGAGACCAUACUAUACAACAUACUACCUCA: the results for the “pre-steady-state target cleavage rate” value in assay [1] and in assay [2] were 0.0769 ± 0.0092 and 0.00326 ± 0.0021, respectively.

As to GGAGUGGAUACUAUACAACCUACUACUCA, the “pre-steady-state target cleavage rate” value in assay [1] turned out to be 0.0385 ± 0.0084; in assay [2], 0.00563 ± 0.0029.

Regarding GGAGAGGUUUCUAUACAACCUACUACCUCA, the “pre-steady-state target cleavage rate” value in assay [1] came out at 0.14 ± 0.013; in assay [2] it was 0.00427 ± 0.004.

As for GGAGACGAAACUAAACAACCUACUACCUCA, the “pre-steady-state target cleavage rate” value in assay [1] was found to be 0.145 ± 0.022; in assay [2] it was 0.00324 ± 0.0032.

In the case of GGAGACGAAACUAUACAAGCUACUACCUCA, the entries for the “pre-steady-state target cleavage rate” value in assay [1] and in assay [2] were 0.242 ± 0.02 and 0.00338 ± 0.0017, respectively.

Consider GGAGACCUAUCUAUACAUCCUAGUACCUCA, for which the results for the “pre-steady-state target cleavage rate” value in assay [1] and in assay [2] were 0.0489 ± 0.012 and 0.00398 ± 0.0038, respectively.

For the sequence GGAGACGAUACUAUACAACGUUCUACCUCA, the figures for the “pre-steady-state target cleavage rate” value in assay [1] and in assay [2] were 0.00469 ± 0.0024 and 0.00329 ± 0.0013, respectively.

Consider GGAGACGAAACUAUUCAACCUACUACCUCA, for which the “pre-steady-state target cleavage rate” value in assay [1] came out at 0.198 ± 0.021; in assay [2], 0.00439 ± 0.0036.

Take GGAGUGGAUACUAUUCAACCUAGUACCUCA: the “pre-steady-state target cleavage rate” value is 0.0485 ± 0.0085 in assay [1] and 0.00286 ± 0.0013 in assay [2].

In the case of GGAGACCAUACUAUACAACCUACUACCACA, the “pre-steady-state target cleavage rate” value in assay [1] is 0.231 ± 0.029; in assay [2] it was 0.00574 ± 0.002.

In the case of GGAGUGGAUACUAUACUACCUACUACCUCA, the “pre-steady-state target cleavage rate” value in assay [1] worked out at 0.196 ± 0.0088; in assay [2] it was 0.00816 ± 0.0037.

In the case of GGAGUGGUUACUAUACAACCUAGUACCUCA, the “pre-steady-state target cleavage rate” value in assay [1] turned out to be 0.0547 ± 0.01; in assay [2], 0.00359 ± 0.0015.

For the sequence GGAGAGGAAACUAUACAACCUAGUACCUCA, the “pre-steady-state target cleavage rate” value amounted to 0.0133 ± 0.0079 in assay [1] and 0.00323 ± 0.0013 in assay [2].

GGAGUGGAUACUAUACUACCAACUACCUCA: the “pre-steady-state target cleavage rate” value was determined as 0.00975 ± 0.0022 in assay [1] and 0.00428 ± 0.002 in assay [2].

Regarding GGAGACCUAACAUACAACCUACUACCUCA, the “pre-steady-state target cleavage rate” value is 0.0208 ± 0.009 in assay [1] and 0.0097 ± 0.005 in assay [2].

Take GGAGUGGAUACUUUACAACCUACUACCUCA: the figures for the “pre-steady-state target cleavage rate” value in assay [1] and in assay [2] were 0.174 ± 0.0092 and 0.00658 ± 0.0035, respectively.

Regarding GGAGUGGAGACUAUACAACCUACUACCUCA, the figures for the “pre-steady-state target cleavage rate” value in assay [1] and in assay [2] were 0.212 ± 0.029 and 0.0807 ± 0.031, respectively.

With GGAGAGGAUACUAUACAUCCUACUACCACA, the “pre-steady-state target cleavage rate” value in assay [1] was determined as 0.0843 ± 0.016; in assay [2], 0.00374 ± 0.0014.

Take GGAGACGAUACUAUACAUGCUACUACCUCA: the “pre-steady-state target cleavage rate” value was 0.115 ± 0.01 in assay [1] and 0.00483 ± 0.0015 in assay [2].

Take GGAGACGAUACUAUACAACCUACAACCUCA: the results for the “pre-steady-state target cleavage rate” value in assay [1] and in assay [2] were 0.142 ± 0.019 and 0.00407 ± 0.0013, respectively.

For the origin of these results see the supplement of paper PMC10338343.
